hgDAF-12 ag = hgDAF-12 agonism, primary luciferase screen; HEK293 GAL4-hgDAF12 UAS-luciferase reporter, agonist luminescence; normalized to butyrate control; 370,000 tested, 1.8% active; activation, % at 6.8 µM;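 active = activation above a cutoff set at the mean of all screened compounds plus 3 SD, cut at about 10% in these data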
ssDAF-12 act = activators of S. stercoralis DAF-12 nuclear receptor. HEK293 ssDAF-12/GRIP1 lit1-tk-luc reporter, luminescence; % of 3 µM dafachronic acid response. activation, % at 6.8 µM. 370,000 tested, 1% active;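 active = activation above the mean over all tested compounds plus 3 SD, cut at about 0.9% in these data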
hcDAF12 agonist = H. contortus DAF-12 activation, primary screen. HEK293 hcDAF-12 lit1-tk-luc reporter, luminescence; 0% DMSO, 100% Δ7-dafachronic acid. activation, % at 6.8 µM. 370,000 tested, 1.4% active;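 active = activation above the mean of all tested compounds plus 3 SD, cut at about 5.5% in these data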
DAX1 inh-1 = inhibits human nuclear receptor DAX1. P51843. HEK293 Gal4-DAX1 luciferase reporter, luminescence. inhibition, % at 6.75 µM. 340,000 tested, 0.99% active;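 active = inhibition above the mean over all tested compounds plus 3 SD, cut at about 4.2% in these data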;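 note: inhibition shows as a rise in luminescence from relieved DAX1 repression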
Target sequence (P51843 207-470 limits assumed): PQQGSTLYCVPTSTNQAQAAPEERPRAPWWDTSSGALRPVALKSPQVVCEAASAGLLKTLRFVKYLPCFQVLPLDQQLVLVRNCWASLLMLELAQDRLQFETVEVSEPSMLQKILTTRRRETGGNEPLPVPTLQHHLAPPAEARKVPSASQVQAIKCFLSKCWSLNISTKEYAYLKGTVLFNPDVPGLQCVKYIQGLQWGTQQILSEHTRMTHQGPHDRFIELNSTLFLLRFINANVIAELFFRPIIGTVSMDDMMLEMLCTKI
DAX1 inh-2 = DAX1 (NR0B1) inhibition, primary screen; 370,000 tested, 1.1% active; AID 652010; HEK293T StAR-luciferase reporter, SF-1/DAX-1 repression relief; inhibition, % at 6.8 µM;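 active = inhibition above the mean over all tested compounds plus 3 SD, cut at about 3.6% in these data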;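 note: higher inhibition means more luminescence from relief of DAX-1 repression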
Of the large screens only hits and unclear results are named; the others gave an inactive call. Rows were chosen to be rich in hits. Some 4.1% of all compounds tested hit in one or more screens of this group.

COc1ccc(C(=O)c2sc(Nc3ccc(NC(C)=O)cc3)nc2C)cc1	none
Cc1cc(C(=O)OCC(=O)NCCc2ccccc2)c(C)o1	DAX1 inh-1 5.1
O=C(/C=C/c1cccc([N+](=O)[O-])c1)OCC(=O)N1CCN(C(=O)c2ccco2)CC1	hgDAF-12 ag 12
O=C(NC1CCCCN(Cc2cccc(C(F)(F)F)c2)C1=O)c1ccc(COc2ccccc2)cc1 (stereo not drawn)	none (no result: DAX1 inh-1)
Cc1cc(C)n(C(=O)c2c([N+](=O)[O-])c(C)nn2C)n1	none
CC(=O)N1CCc2cc(S(=O)(=O)N3CCOCC3)ccc21	DAX1 inh-1 4.6
Cn1c(N)c(-c2nc3cccnc3n2C)sc1=S	DAX1 inh-1 4.2
CC(C)CC(=O)C1CCCN(C(=O)c2ccc3oc(Cc4ccccc4)nc3c2)C1 (stereo not drawn)	none
CCC(=O)Nc1ccc(S(=O)(=O)Nc2nccs2)cc1	DAX1 inh-1 4.3
COC(=O)c1ccc(CSc2nc3ccccc3o2)cc1	none
Cc1occc1C(=O)Nc1ccc(Br)cc1F	hgDAF-12 ag 11.7
Cc1ccc(CC(=O)c2ccc(Cl)cc2)cc1	none
Cc1ccc([N+](=O)[O-])c(OCc2ncc(Cl)n2C)c1	ssDAF-12 act 1.1
CC(COc1cc(F)cc(F)c1)CN1CCC(C(O)(c2ccccc2)c2ccccc2)CC1 (stereo not drawn)	none (no result: DAX1 inh-1)
COc1ccc(-c2cnn3c4c(c(C)nc23)CCN4C2CCCC2)cc1OC	DAX1 inh-1 5.9
O=C(Nc1ccc2[nH]ncc2c1)c1ccccc1Br	hgDAF-12 ag 12
FC(F)(F)Oc1ccc(Cn2ccc3ccc(-c4ccc5ccn(Cc6ccccc6)c5c4)cc32)cc1	none (no result: DAX1 inh-1)
CC(=O)N1CCC(C(=O)Nc2ccc3c(c2)CCC3)CC1	none
CCOC(=O)C1=C(C)C(c2ccccc2O)NC(=O)N1 (stereo not drawn)	DAX1 inh-1 6.0
CC(=O)c1ccc(OCc2cc(C(=O)N(C)CC3COc4ccccc4O3)no2)cc1 (stereo not drawn)	none
Cn1c2ccccc2c2nnc(SCC(=O)Nc3cccc(O)c3)nc21	none
COc1ccc(Br)cc1C=NNC(=O)c1ccncc1	none (no result: DAX1 inh-1)
CC(C)CNc1ncnc2c1ncn2[C@H]1CN(Cc2ccc(-c3ccccc3)cc2)C[C@@H](CO)O1	none (no result: DAX1 inh-1)
CCCOC(=O)c1ccc(NC(=O)CC(C)(C)C)cc1	hgDAF-12 ag 12.5, DAX1 inh-2 3.8
Cn1c2ccccc2c2cc(C(=O)NNC(=O)CCl)sc21	hcDAF12 agonist 6.2
CC1CC(C)CN(CCCNC(=O)CN2C(=O)CSc3ccc(S(=O)(=O)N4CCCCC4)cc32)C1 (stereo not drawn)	DAX1 inh-2 3.6
Cc1sc(N/N=C/C=C/c2ccccc2)nc1-c1ccccc1	hcDAF12 agonist 6.0
Nc1ccc(C2=Nc3cccc4cccc(c34)N2)cc1	none
O=C(Nc1ccc(Cl)cn1)Nc1ccccc1F	ssDAF-12 act 1.6, DAX1 inh-1 6.9
CN(Cc1ccccc1)C(=O)OCc1cn(Cc2ccc(F)cc2F)nn1	none (no result: DAX1 inh-1)
O=C(Nc1sc2c(c1CN1CCOCC1)CCC2)c1ccc(F)cc1	hcDAF12 agonist 5.9
CCOC(=O)NN1C(=O)c2ccccc2NC1(C)C	none
O=C(O)COc1ccc(/C=N/NC(=O)c2ccccc2Br)cc1	none (no result: hgDAF-12 ag, ssDAF-12 act, hcDAF12 agonist, DAX1 inh-2)
Cc1cc(C)cc(N2Cc3ccccc3C2)c1	none
COc1ccc(-c2nc(S(=O)(=O)c3ccccc3)c(NCCCN3CCOCC3)o2)cc1	none
N/C(=N\OC(=O)COc1ccc2ccccc2c1Br)c1ccccn1	none
CN(C)c1ccc(/C=C2\SC(N3CCCCC3)=NC2=O)cc1	DAX1 inh-1 4.6
C/C(=N\Nc1ccc(Cl)cc1)c1ccncc1	none
O=C(Nc1ccc(Nc2ccccc2)cc1)c1ccccc1F	none
Cc1ccc(C(=O)Nc2ccc(N3CCCC3)cc2)cc1	hgDAF-12 ag 12
O=C(CSc1nnc(-c2ccc(F)cc2)o1)NC1CCCCC1	none
N#C/C(=C\c1ccc(OCc2ccc(C(=O)O)cc2)cc1)C(=O)NCc1ccccc1	none
CCN(CCN(C)C)C(=O)Cn1ncc2c1-c1cc(C)ccc1OC2	DAX1 inh-1 5.6
CC1=C/C(=N\NC(=S)NCCc2ccccc2)CC(C)(C)C1	none
Cc1ccc(-c2cn(-c3ccccc3F)c(=S)[nH]2)cc1	hgDAF-12 ag 11.0, DAX1 inh-1 4.4
CCOC(=O)N1CCN(C(=O)c2cc(-c3ccc(OCC)cc3)nc3ccccc23)CC1	hgDAF-12 ag 12
O=C(O)C1(Nc2ccc(Cl)cc2)CCCC1	DAX1 inh-1 5.3
O=[N+]([O-])c1ccccc1S(=O)(=O)Oc1ccc(/C=N/n2cnnc2)cc1	ssDAF-12 act 1.2
COc1cccc(C2CCCCN(C)C2=O)c1 (stereo not drawn)	DAX1 inh-1 4.6
Cc1ccc(-c2cc(C(=O)NN=C/C=C/c3ccco3)[nH]n2)cc1C	none (no result: DAX1 inh-1)
O=C1OCC2=C1C(c1ccc(F)cc1)c1cc3c(cc1N2)OCO3 (stereo not drawn)	DAX1 inh-2 4.2
Cc1ccc2[nH]cc(CCNC(=O)C3CCCO3)c2c1 (stereo not drawn)	none
O=C(NCc1ccc(Cl)cc1)C(=O)NCC1OCCN1C(=O)c1cccs1 (stereo not drawn)	hcDAF12 agonist 6.2
CCOc1ccc(N(C(C)=O)C2C=CS(=O)(=O)C2)cc1 (stereo not drawn)	DAX1 inh-1 5.3
COc1ccc(C(=O)N=c2sccn2C)cc1	none
Fc1ccc(-c2nc3c4ccccc4ccn3c2Cc2ccsc2)cc1	ssDAF-12 act 1.1 (no result: DAX1 inh-1)
CCN(C(=O)COC(=O)c1ccc(Sc2ncn[nH]2)c([N+](=O)[O-])c1)c1ccccc1C	none (no result: DAX1 inh-1)
Cn1nnc2cc(C(=O)NC3CC3)ccc21	none
O=C(Nc1sc2c(c1C(=O)O)CCC2)C(=O)N1CCOCC1	none
Cc1ccc(N(C(=O)CNC(=O)c2ccco2)C(C(=O)NC2CCCC2)c2cccnc2)cc1C (stereo not drawn)	DAX1 inh-1 4.3
CC(=O)c1ccc(N=Nc2c(C)[nH]n(-c3ccccc3)c2=O)cc1	ssDAF-12 act 0.9
Cc1occc1C(=O)Nc1cc(C(F)(F)F)ccc1Cl	DAX1 inh-1 4.6
Cc1ccc(S(=O)(=O)N2CCCC2C(=O)N2CCc3ccccc3C2)cc1C (stereo not drawn)	none (no result: DAX1 inh-1)
CCOC(=O)N(C)[C@H]1C[C@H]2c3[nH]c4c(-c5ccc6c(c5)OCO6)cccc4c3CCN2C(=O)[C@H]1[C@H](C)O	none (no result: DAX1 inh-1)
C[C@@H]1CCN(C2CC2)S(=O)(=O)c2c(cccc2N2CCC[C@H]2C)O1	none (no result: DAX1 inh-1)
Cc1[nH]c2ccccc2c1Cc1n[nH]c(=S)o1	DAX1 inh-1 4.7
NNC(=O)CSc1nc(-c2ccccc2)cn1-c1ccccc1	none
Cc1ccc(C(=O)N/N=C2\CC3CC=CC23)c(C)c1 (stereo not drawn)	DAX1 inh-1 5.7
CCCCn1c(CN2CCOCC2)nc2c1c(=O)n(C)c(=O)n2C	hgDAF-12 ag 10.8

Screening data (PubChem)
